Screens from PubChem.
aSyn UTR act: Activators working through SNCA 5'UTR binding (MLPCN). alpha-synuclein 5'UTR reporter, activators screen. activity score, % (tested at 7.5 µM), hits read low. 7.1% of 300,000 active; in the data active = activity score below about -60%
An asterisk follows results filed as active. Not all results are given here.

SMILES	aSyn UTR act
COc1ccccc1C1C=C(c2ccccc2)Nc2nnnn21 (stereo not given)	-84*
Cc1cc2oc(=O)cc(CN3CCC(C)CC3)c2c(C)c1Cl	-88*
O=C(c1cccs1)N1CCN(c2nc3c(F)cc(F)cc3s2)CC1	-78*
O=C(O)CC1=C(Nc2ccccc2)C(=O)N(c2ccccc2)C1c1ccc(Br)cc1 (stereo not given)	-104*
COc1cccc(NC(=O)c2ncc(Cl)c(Cl)c2Cl)c1	-224*
Cc1nnc(SCc2nc3ccccc3s2)n1-c1ccccc1	-195*
CN(Cc1ccc(F)cc1)C(=O)CCc1nnc(-c2ccccc2)o1	-91*
COc1cc2cccc(OC)c(=O)c2c(O)c1OC	-70*
S=c1[nH]cnc2sc(-c3ccccc3)cc12	-71*
O=C(CCCN1C(=O)S/C(=C\C=C\c2ccccc2)C1=O)Nc1ccc(O)cc1	-126*
O=C(COc1ccccc1C(=O)c1cnn(-c2ccccc2)c1)Nc1ccc2ccccc2c1	-136*
CS(=O)(=O)N1CCN(c2ccc(NC(=O)c3cc4ccccc4o3)cc2)CC1	-116*
CC(C)(C)c1cc(NCCCn2ccnc2)n2ncc(-c3ccccc3)c2n1	-149*
Clc1ccccc1CSc1nnc(-c2ccncc2)o1	-127*
Fc1cccc2sc(N3CCCC3)nc12	-79*
Cc1nc(CC(=O)Nc2nc(-c3ccccc3)cs2)cs1	-66*
COc1cc(C=O)ccc1OS(=O)(=O)c1ccccc1[N+](=O)[O-]	-119*
CC1CCC(NC(=O)CCNS(=O)(=O)c2ccccc2)CC1 (stereo not given)	-62*
Cc1nn(C)c(=O)n1-c1ccc(OCc2ccccc2)cc1	-104*
O=C(OCc1nc2ccccc2s1)c1ccco1	-97*
C=CCNc1nc(-c2cc3ccccc3o2)cs1	-73*
C/C(CC(=O)Nc1cc(C)ccn1)=N\NC(=O)c1cccc(C)c1O	-63*
CCCCN=C1NN=C(c2ccc(C)c(C)c2)CS1	-162*
Clc1cnc(N/N=C/c2cccs2)c(Cl)c1	-193*
C/C(=N\Nc1cc(C)nc(-c2ccccc2O)n1)c1ccccc1	-65*
SMILES	aSyn UTR act
Cc1ccc(C(=O)O/N=C(\N)c2ccc(Br)cc2)cc1C	-136*
COC(=O)c1ccc(NC(=O)Nc2ccc(F)cc2F)cc1	-111*
Clc1cccc(N/N=C/c2ccncc2)c1	-117*
CC(C)(C)c1ccc(OCC(=O)O/N=C(\N)c2ccncc2)cc1	-77*
O=C(NC(=S)Nc1ccc(Br)cc1)C1CCC1	-95*
Cc1nn(Cc2c(F)c(F)c(F)c(F)c2F)c(C)c1NC(=O)c1ccc(COc2cc(Cl)ccc2Cl)cc1	-133*
Cc1ccccc1Nc1nc(N)nc(COC(=O)c2ccccc2)n1	-198*
O=C(NC1=NCCS1)c1sc2cc(Cl)cc(Cl)c2c1Cl	-64*
COc1cccc(/C=N/NC(=O)c2[nH]nc3c2CCc2ccccc2-3)c1	-69*
CC(=O)n1nc(-c2ccccc2)cc1-c1ccccc1	-133*
COc1ccc(C(=O)C(CN2CCOCC2)c2ccccc2)cc1 (stereo not given)	-80*
Clc1ccsc1-c1csc(-c2cccnc2)n1	-85*
Cc1c(/C(O)=C2\C(=O)C(=O)N(CCN(C)C)C2c2ccco2)cnn1-c1ccccc1 (stereo not given)	-78*
Cc1ccccc1OCC(=O)Nc1ccc2c(c1)OCO2	-140*
CC1CCCCN1C(=O)CSc1nc2ncccc2[nH]1 (stereo not given)	-75*
CCC(SC1=Nc2ccccc2C2=NC(CC(C)C)C(=O)N12)C(=O)Nc1ccc2c(c1)OCO2 (stereo not given)	-64*
COc1ccc(/C(N)=N/OC(=O)CSc2ccccc2)cc1OC	-125*
O=C1COc2ccc(OCc3ccc(F)cc3)cc21	-100*
CCN(CC)C(=N)/C(C#N)=N/Nc1ccc(C)cc1	-136*
NC(=O)c1oc2ccccc2c1NC(=O)c1ccc([N+](=O)[O-])o1	100
CCOC(=O)c1cc2c(s1)-c1ccccc1CC2	-97*
O=C(Nc1ccc(O)cc1)c1cc2ccccc2c(=O)s1	-114*
COc1cccc(OCc2cc(C(=O)NCc3ccccn3)no2)c1	-128*
COc1ccc(NC(=O)/C=C/c2ccco2)cn1	-237*
Cc1ccc(Nc2nc(CSc3n[nH]c(N)n3)cs2)cc1	-108*
SMILES	aSyn UTR act
O=C(COc1cccc2cccnc12)Nc1nccs1	-85*
CCCC(=O)Nc1ccc2nc(SCC(=O)Nc3ccc(N4CCOCC4)c(Cl)c3)sc2c1	-150*
CC1Sc2ccc(C(=O)OCc3ccccc3Cl)cc2NC1=O (stereo not given)	-147*
Brc1ccc(N/N=C(/N=Nc2nn[nH]n2)c2ccccc2)cc1	97
O=C(NCCS(=O)(=O)N1CCN(c2ccc(F)cc2)CC1)c1ccc(Br)o1	127
COc1ccc(-n2ncc3c(N4CCCCC4)ncnc32)cc1	101
COCc1cc(CN2CCCC2)c(O)c2ncccc12	59
Cc1ccc(NC(=O)c2scc3c2CCCC3)cc1	-90*
O=C(Nc1ccc2c(c1)OCO2)C1CCCCC1	-92*
O=C(Nc1ccc2oc(-c3ccccc3Cl)nc2c1)c1ncn[nH]1	-153*
CCCCCN1CC(O)=C(c2nc3ccccc3[nH]2)C1=N	-117*
COc1ccc(-c2csc(NC(=O)CSc3n[nH]c(N)n3)n2)cc1	-123*
COc1ccc(C(=O)Nc2ccc(OC)c(OC)c2)cc1	-98*
O=C(Nc1nc2ccccc2s1)C1CCCO1 (stereo not given)	-132*
COc1ccccc1C(=O)Nc1nc2ccccc2[nH]1	100
CC1CCCN(C(=O)CSCC(=O)Nc2nc(-c3cccs3)cs2)C1 (stereo not given)	-76*
CC1=C(C)CC(C(=O)NCC(=O)c2ccccc2)C(C(=O)O)C1 (stereo not given)	-169*
Cc1ccccc1NC(=S)Nc1ccc2cn[nH]c2c1	-104*
COc1cc(SC)ccc1C(=O)Nc1ncc(C)s1	98
Cc1ccc(-n2nnc(-c3cccnc3Cl)n2)cc1	-78*
N#CC1=C(N)OC2=C(CC/C2=C\c2ccccc2)C1c1ccccc1 (stereo not given)	-63*
CC(C)c1ccc(NC(=S)NN2CCOCC2)cc1	-135*
COc1ccc2occ(C(=O)c3cccs3)c2c1	-242*
N#Cc1nc(-c2ccc(OCc3ccccc3Cl)cc2)oc1NCCCn1ccnc1	-65*
CC(=O)Nc1nnc(SCc2ccccc2F)s1	-76*
SMILES	aSyn UTR act
CCCOc1ccc(-c2cn3ccccc3n2)cc1[N+](=O)[O-]	-114*
CN(C)c1ccc(-c2sc(Nc3ccccc3)n[n+]2-c2ccc(F)cc2)cc1	-203*
COC(CN(C(=O)CCl)C(C(=O)NC1CCCCC1)c1ccccc1C)OC (stereo not given)	-71*
O=C(CCCOc1ccccc1)N1CCCCC1	71
O=C(Nc1ccc2oc(=O)ccc2c1)c1ccc(-c2cccc([N+](=O)[O-])c2)o1	92
O=C(Nc1ccc(Cl)c([N+](=O)[O-])c1)c1ccc2c(c1)OCCO2	-133*
Oc1ccc(N=Cc2ccc(OCc3ccccc3)cc2)cc1	-92*
CC(=O)c1ccc(OCc2cc(=O)n3ccsc3n2)cc1	-95*
O=C1/C(=C/C=C/c2ccco2)SC(=S)N1c1ccc(O)cc1	-78*
CCOc1ccc(/C=N/NC(=O)c2ccccc2NC(=O)c2ccc(OC)cc2)cc1	-71*
